The record followed here is PubChem BioAssay (Tox21).

“And” between values parts separate entries of the source, which are not always exact repeats. Identical values can stand only once. Results filed as inconclusive are left out. Where a call stands in place of a potency, no number is given. The source made the active and inactive calls. The call rests on the fitted dose curve.
Potency means the concentration at half of the fitted maximal effect.

5-hydroxytryptamine receptor 2A (Homo sapiens), sequence (P28223 whole entry, looked up): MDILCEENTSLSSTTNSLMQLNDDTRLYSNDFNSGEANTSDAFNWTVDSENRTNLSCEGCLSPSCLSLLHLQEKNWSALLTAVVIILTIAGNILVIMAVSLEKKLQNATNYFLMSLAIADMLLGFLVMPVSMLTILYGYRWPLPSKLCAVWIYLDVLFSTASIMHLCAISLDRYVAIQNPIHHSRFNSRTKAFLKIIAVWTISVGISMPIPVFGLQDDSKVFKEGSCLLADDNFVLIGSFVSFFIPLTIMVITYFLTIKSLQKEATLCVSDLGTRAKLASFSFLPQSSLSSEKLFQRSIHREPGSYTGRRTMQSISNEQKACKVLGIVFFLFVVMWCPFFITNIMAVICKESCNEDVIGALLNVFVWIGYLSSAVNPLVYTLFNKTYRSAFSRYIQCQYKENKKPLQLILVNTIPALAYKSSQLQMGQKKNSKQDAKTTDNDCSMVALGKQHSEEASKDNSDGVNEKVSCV

The target of the assay is 5-hydroxytryptamine receptor 2A (Homo sapiens) (UniProt P28223). Put plainly: 5-hydroxytryptamine receptor 2A (HTR2A) small molecule agonists, cell-based qHTS assay (AID 1963587). Further: nearly all actives have a fitted effect of over 30% in size. The note with it: HTR2A-CHO cells, calcium flux fluorescence, agonist mode; series mostly up to 76.8 µM. An excerpt:
National Center for Advancing Translational Sciences [NCATS]
Division of Preclinical Innovation [DPI]
U.S. Environmental Protection Agency [EPA]
National Institutes of Environmental Health Sciences [NIEHS]
National Toxicology Program [NTP]
U.S. Food and Drug Administration [FDA]
The HTR2A receptor is a subtype of the 5-HT2 receptor that belongs to the serotonin receptor family and is a G protein-coupled receptor (GPCR). The HTR2A-CHO cell line stably expressing human 5-hydroxytryptamine receptor 2A (HTR2A) can be used for screening agonists of interactions between 5-HT2 and its ligands. The HTR2A-CHO calcium flux assay is a homogeneous fluorescence-based assay for detecting the intracellular calcium level using FDSS kinetic plate reader system.
HTR2A-CHO cells were dispensed at 2000 cells/3uL/well in 1536-well black-clear bottom plates using a Multidrop Dispenser. After the assay plates were incubated at a 37 C/5% CO2 incubator for 18 h, 3 uL of Dye Loading Buffer was transferred to the assay plate by a Flying Reagent Dispenser. The assay plates were incubated at 37 C for 1h. For agonist mode, 23 nL of compounds dissolved in DMSO, positive controls or DMSO only was transferred to the assay plate by a pin tool. The fluorescence intensity in the plates was measured using FDSS 7000EX kinetic plate reader for 2 min at 1 sec intervals.
On the technique in general: In qHTS, concentration-response curves come from the screen itself.
As to `CCCC(=O)C(C)=O`, the Potency entry is “inactive”.

Consider `Cc1ccccc1C`, for which the Potency entry is “inactive”.

For the molecule `NCCNCCNCCNCCN`, the Potency entry was “inactive”.

For `CC(=O)OCCCc1ccccc1`, the Potency entry is “inactive”.

Turning to `O=C(O)c1ccco1`, the Potency result was “inactive”.

`CO[C@@H]1[C@@H](O[C@@H]2O[C@H](C)[C@@H](O[C@H]3C[C@@](C)(O)[C@@H](O)[C@H](C)O3)[C@H](N(C)C)[C@H]2O)[C@@H](CC=O)C[C@@H](C)[C@@H](O[C@@H]2CC[C@H](N(C)C)[C@@H](C)O2)/C=C/C=C/C[C@@H](C)OC(=O)C[C@H]1OC(C)=O`: the Potency entry is “inactive”.

For `Cc1nc(C)c(C)nc1C`, the Potency result is “inactive”.

On to `CCN(CC)C(=O)C1CN2CCc3cc(OC)c(OC)cc3C2CC1OC(C)=O` (stereo not given), for which the Potency result was “inactive”.

Turning to `O=S(=O)(O)c1cc(O)c(O)c(S(=O)(=O)O)c1`, the Potency result was “inactive”.

Take `CCC(CO)(CO)CO`: the Potency result was “inactive”.

Consider `O=CC1CC1`, for which the Potency entry is “inactive”.

For the molecule `NCCC(O)(P(=O)(O)O)P(=O)(O)O`, the Potency result is “inactive”.

Turning to `CC(=O)O[C@@H]1C[C@@H]2CC[C@@]1(C)C2(C)C`, the Potency result is “inactive”.

In the case of `Cc1cccc2c1ccc1ccccc12`, the Potency entry was “inactive”.

As for `C[N+](C)(C)CC[N+]1(C)Cc2c(Cl)c(Cl)c(Cl)c(Cl)c2C1`, the Potency entry is “inactive”.

On to `CC1=CCC(C(C)C)=CC1`, for which the Potency result was “inactive”.

In the case of `O=C(O)c1ccc(O)cc1O`, the Potency result is “inactive”.

For `CCCCc1ccc2cccc(S(=O)(=O)O)c2c1`, the Potency entry was “inactive”.

For `CCC(C)(C)C1CCC(=O)CC1`, the Potency result was “inactive”.

As for `CC(C)CCCO`, the Potency entry was “inactive”.

Take `C=CCOCC(CC)(CO)COCC=C`: the Potency result is “inactive”.

Take `C/C=C(\C)C(=O)OCc1ccccc1`: the Potency entry was “inactive”.

Take `CC1(C)[C@H]2CC[C@](C)(C2)[C@H]1O`: the Potency result was “inactive”.

On to `NCCNCCNCCN`, for which the Potency result is “inactive”.

In the case of `C[Si](C)(C)O[Si](C)(C)O[Si](C)(C)C`, the Potency result is “inactive”.

Regarding `Nc1ccc([N+](=O)[O-])c(C(F)(F)F)c1`, the Potency entry was “inactive”.

Consider `CCN(CC#N)c1cccc(C)c1`, for which the Potency result was “inactive”.

Take `CC(=O)OCc1ccccc1`: the Potency result is “inactive”.

Regarding `CN(C(=O)c1c(O)c2ccccc2n(C)c1=O)c1ccccc1`, the Potency entry was “inactive”.

For the molecule `CCC(C(=O)NC(N)=O)c1ccccc1` (stereo not given), the Potency result was “inactive”.

For `C/C=C/C(=O)CCCC`, the Potency entry is “inactive”.

For the molecule `N#CCc1cccc(C(F)(F)F)c1`, the Potency result is “inactive”.

On to `Cc1c(N)cccc1C(F)(F)F`, for which the Potency entry is “inactive”.

Take `Cc1cc(O)cc2c1O[C@](C)(CCC[C@H](C)CCC[C@H](C)CCCC(C)C)CC2`: the Potency entry is “inactive”.

Take `C[C@@H]1NC(=O)[C@@H](N)CNC(=O)[C@H](C2CCNC(N)=N2)NC(=O)/C(=C/NC(N)=O)NC(=O)[C@H](CNC(=O)C[C@@H](N)CCCN)NC1=O` (stereo not given in full): the activation was -0.558% [at 0.292 µM] (inactive).

`O=C1c2ccccc2CCc2ccccc21`: the Potency result is “inactive”.

For the molecule `FC(F)(F)/C(=N\OCC1OCCO1)c1ccc(Cl)cc1`, the Potency result is “inactive”.

On to `O=C1Cc2cc(Cl)ccc2N1`, for which the Potency entry was “inactive”.

On to `CCCCC(CC)COCC1CO1` (stereo not given), for which the Potency result was “inactive”.

For the molecule `CCCCC(CC)COC(=O)CC(C(=O)OCC(CC)CCCC)S(=O)(=O)O` (stereo not given), the Potency was 42 µM (active) and 43.6 µM (active).
